# Screens: PubChem BioAssay, National Center for Advancing Translational Sciences (NCATS)
# This is a sample that favours compounds with a hit; in the whole collection about 3.2% have one here.
# PNC inhibitor = blocks assembly of the perinucleolar compartment; PC3M PTB-GFP, PNC prevalence imaging, 16 h; stronger effect = lower value; activity change (PNC), negative = inhibition, % at 10 µM; actives 3.1% (n = 140,000); AID 2417;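 active means readout at or below -70, meaning at least 70% loss of cells showing the perinucleolar compartment, a nuclear body marking cancer cells; inconclusive means readout between -30 and a set limit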;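 further: plate controls were DMSO wells for no effect and camptothecin positive control wells for full effect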
#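 Compounds are pinned in duplicate onto adhered PC3M cells stably expressing GFP-tagged PTB and incubated 16 h at 37 C. Cells are then fixed, nuclei stained with Hoechst, and PNC-positive cells counted.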
# ALOX15B inhib = inhibitors of human 15-lipoxygenase 2 (ALOX15B) | O15296 | purified 15hLO-2, xylenol orange hydroperoxide absorbance | Potency, µM (top dose mostly 57.1 µM), for inactives: at the top dose activity change, negative = inhibition, most hits filed as inhibitors | actives 0.56% (n = 110,000); further: potency means the concentration at half of the fitted maximal effect; nearly all actives have a fitted effect of over 60% in size
#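 Purified human 15hLO-2 (50 nM) preincubated 15 min with compound, then 45 uM arachidonic acid for 90 min at RT in 25 mM Hepes pH 7.5, 0.01% Triton X-100. Hydroperoxide detected by Fe-xylenol orange; 573/405 nm absorbance ratio.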
# ALOX12 inhib = blocks human 12-lipoxygenase activity. P18054. purified 12-hLO, xylenol orange hydroperoxide absorbance. Potency, µM (titrated, usually from 57.1 µM), inactives show top-dose activity change, negative = inhibition, most hits filed as inhibitors. actives 0.12% (n = 150,000); further: potency means the concentration at half of the fitted maximal effect; nearly all actives have a fitted effect of over 55% in size
# Target sequence (P18054 whole entry, looked up): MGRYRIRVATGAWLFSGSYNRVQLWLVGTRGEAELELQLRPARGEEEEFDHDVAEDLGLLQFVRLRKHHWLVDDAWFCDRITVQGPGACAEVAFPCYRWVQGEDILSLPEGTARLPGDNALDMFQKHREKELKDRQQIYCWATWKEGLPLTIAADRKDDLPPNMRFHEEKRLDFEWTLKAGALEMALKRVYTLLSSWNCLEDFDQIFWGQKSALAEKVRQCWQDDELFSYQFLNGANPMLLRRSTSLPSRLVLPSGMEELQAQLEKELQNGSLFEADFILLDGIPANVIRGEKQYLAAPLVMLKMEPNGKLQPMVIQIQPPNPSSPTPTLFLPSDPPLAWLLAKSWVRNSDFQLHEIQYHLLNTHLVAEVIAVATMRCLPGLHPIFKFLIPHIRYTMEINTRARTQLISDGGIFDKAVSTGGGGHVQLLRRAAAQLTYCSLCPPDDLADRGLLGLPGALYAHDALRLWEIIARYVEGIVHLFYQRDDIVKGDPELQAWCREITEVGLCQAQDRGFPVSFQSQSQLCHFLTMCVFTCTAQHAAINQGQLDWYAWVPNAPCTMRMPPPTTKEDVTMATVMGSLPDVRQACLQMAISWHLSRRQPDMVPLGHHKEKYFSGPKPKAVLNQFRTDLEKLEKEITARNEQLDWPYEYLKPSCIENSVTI
#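 150 nM 12hLO, 25 mM Hepes pH 7.0 + 0.01% Triton X-100; cpd preinc 15 min RT; 40 uM arachidonic acid, 30 min RT; Fe-XO 30 min; A573/A405 ratio as read-out.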
# * marks the source's active call; other numbers are inactive results; ? = inconclusive; . = no result given; [ ] = remark or other dose. Unless noted, the call rests on the fitted dose curve; in most records, active means well fitted curve in the direction sought with a large enough effect; inconclusive means small, poorly fitted or top-dose-only effect, or another doubt; inactive means no such curve, though single readings can be large; an effect the other way counts as inactive or inconclusive. Unless noted, on the % scale 0 is the no-effect control and ±100 the full control effect.
SMILES,PNC inhibitor,ALOX15B inhib,ALOX12 inhib
CCn1nnnc1SCC(=O)Nc1nc2ccc(OC)cc2s1,-100*,.,0%
CC(=O)c1ccc(NC(=O)c2cccs2)cc1,-111*,-3%,5%
Nc1ncnc2nn([C@H]3O[C@@H](CO)[C@@H](O)[C@H]3O)nc12,.,-7%[11.4 µM],-2%[11.4 µM]
c1ccc(OCCN2C3=NCCN3c3ccccc32)cc1,-90*,12%,1%
O=C(NC(=S)Nc1ccc(N2CCOCC2)cc1)c1cccc([N+](=O)[O-])c1,5,.,1%
CCOC(=O)c1cc(-c2ccc(OC(F)F)cc2)nc2c1c(=O)[nH]c(=O)n2C,-84*,.,17%
COc1ccc(CNc2cc(-c3ccccc3OC)ncn2)c(OC)c1,.,-13%,.
COc1cc(NS(=O)(=O)c2cccc3nsnc23)cc(OC)c1,-82*,-6%,-6%
COC(=O)[C@@]1(Cc2ccc(OC)cc2)[C@H]2c3cc(C(=O)N4CCCC4)n(Cc4ccsc4Br)c3C[C@H]2CN1C(=O)c1ccccc1,.,-4%,-2%
O=C(Nc1ccn(Cc2ccc(Cl)cc2)n1)c1ccc2c(c1)OCO2,-82*,2%,-22%
CCCCCC1OC1C/C=C\C/C=C\C/C=C\CCCC(=O)O (stereo unspecified),.,.,1%
Cc1nc2sccn2c(=O)c1Br,10,.,-1%
Cc1cccc(NC(=O)c2cc(NC(=O)C3CCCCC3C(=O)O)ccc2Cl)n1 (stereo unspecified),?,-1%,0%
CN1CCN(c2ncncc2-c2ccccc2Cl)CC1,.,-7%,.
COc1ccccc1NC(=O)CNS(=O)(=O)c1ccccc1,-1,-1%,0%
CCn1nc(C)c(NS(=O)(=O)c2ccc(C)cc2)c1C,-100*,.,-1%
COc1ccc(CN(C)C(=O)COC(=O)c2ccc3c(c2)OCO3)cc1OC,?,2%,-4%
COC(=O)c1cc(OC)c(OC)cc1NC(=S)N1CCN(c2ccccc2)CC1,37,7%,1%
Cc1ccc(-c2cc(C(=O)OCC(=O)Nc3cc(C)on3)c3ccccc3n2)c(C)c1,-82*,14%,0%
CCC1=Nc2cc(C(=O)NCc3ccco3)ccc2Sc2ccc(Cl)cc21,-100*,.,-7%
CC1(C)Cc2c(C#N)c(OCC(=O)c3ccc(Cl)cc3)nc(-c3ccoc3)c2CO1,-94*,-24%,-11%
CCn1cc(C(=O)Nc2ccc(C)c([N+](=O)[O-])c2)cn1,-87*,.,-5%
COC(=O)CC[C@@H](C)[C@H]1CC[C@H]2[C@H]3CC[C@H]4C[C@@H]5CC[C@@]4(C)C3(O5)[C@@H](Br)[C@@H](Br)[C@@]12C,.,4%[11.4 µM],4%[11.4 µM]
O=C(O)CSc1nnc(CNc2ccccc2Cl)n1-c1ccccc1,-21,-6%,0%
Cc1nnc(N(Cc2ccccc2)C(=O)c2cnccn2)s1,-88*,-3%,-2%
SMILES,PNC inhibitor,ALOX15B inhib,ALOX12 inhib
COc1ccccc1NC(=O)NS(=O)(=O)c1ccc(C)cc1,-110*,-9%,-4%
CS(=O)(=O)N1CCC[C@@]2(CCN(Cc3nccs3)C2)C1,.,-1%,3%
O=C(NCCCn1ccnc1)c1cc2cc([N+](=O)[O-])ccc2oc1=O,39,.,-3%
Cc1ccc(NC(=O)CSc2nnc(Cn3cnc4ccccc43)o2)cc1,0,8%,-5%
COc1ccc(S(=O)(=O)N2CCN(c3c(C)cccc3C)CC2)cc1OC,?,-10%,4%
CCOc1cc(CNc2ccc(N3CCCCC3)cc2)cc(Br)c1OCC(=O)NC(C)(C)C,-10,.,-3%
CCNc1ncc2nc(-c3cccs3)c(=O)n(C)c2n1,.,-8%,.
CC(C)CC(=O)OCC(=O)Nc1ccccc1Sc1ccccc1,?,.,-1%
Cc1ccccc1CS(=O)(=O)c1nnc([C@H](CC(C)C)NC(=O)OC(C)(C)C)o1,44,-15%,-9%
O=C(/C=N/O)Nc1cccnc1,-100*,.,1%
CC1(O)CC2C(CC1O)C2(C)C (stereo unspecified),.,-5%,1%
CC(C)(CO)Cc1cc(C(C)(C)C)c(O)c(C(C)(C)C)c1,.,-8%,-6%
CN1C(=O)Cc2cc(S(=O)(=O)N3CCOCC3)ccc21,13,-7%,-1%
CC1CCC(C(C)C)C(=O)C1 (stereo unspecified),.,-9%,-2%
O=C(COc1ccccc1Cl)NCc1ccncc1,-13,0%,-4%
Cc1c(Cl)cnc(NC(=O)COC(=O)CCc2nc3ccccc3s2)c1Cl,8,.,-1%
CCN(CC)CCCCn1c(-c2ccccc2)nc2c(NCc3ccccc3)nc(C)nc21,.,4%,-2%
O=C(Nc1ccccc1)N1CCCC2(CCN(C(=O)c3ccco3)CC2)C1,.,3%,1%
CCOC(=O)c1c(Cc2cccc(Cl)c2)c[nH]c1C,-9,.,-2%
CCOc1ccc(OCCN2CCCCC2)cc1,-88*,.,0%
O=C(Nc1cccs1)Nc1ccccc1Cl,-82*,?,?
CCn1cc(/C=N\NC(=O)Cc2ccc([N+](=O)[O-])cc2)c(C)n1,-8,.,2%
COc1ccccc1OCCCn1cc(C#N)c2ccccc21,-82*,-6%,-10%
OC(COc1ccccc1)CN1C2=NCCCN2c2ccccc21 (stereo unspecified),0,7%,0%
COc1ccccc1/C=C/C(=O)OCCN1CCOCC1,-87*,.,5%
SMILES,PNC inhibitor,ALOX15B inhib,ALOX12 inhib
CC(C)(C)c1ccc(C(=O)Nc2ccccc2NC(=O)c2ccco2)cc1,56,.,7%
Cc1ccc(-c2nc(-c3ccccc3)no2)cc1,7,-2%,0%
CCN(Cc1ccccc1)C(c1cc2ccc(C)cc2[nH]c1=O)c1nnnn1CCOC (stereo unspecified),49,-11%,0%
CC(=O)Nc1ccc(/C=C(\C#N)C(=O)NCc2ccccc2)cc1,49,.,-2%
CCC(C)(C(=O)NC1CCCCC1)N(C)C(=O)c1ccccn1 (stereo unspecified),-106*,1%,2%
CCCS(=O)(=O)N1CCN(Cc2ccc3c(c2)c2ccccc2n3CC)CC1,-10,.,-21%
CC[C@H]1C2=C3C(CC[C@H]4C(OC)OC[C@](C)([C@@H]34)N(C(=O)OC(C)(C)C)C2)C(CO)C1CO (stereo partly specified),.,-3%,-2%
CCNc1ncc2nc(-c3ccc(OC)cc3)c(=O)n(Cc3ccc(F)cc3)c2n1,.,-6%,.
COC(=O)c1ccc(NC(=O)C(=O)NCC2CCCO2)cc1 (stereo unspecified),-17,.,1%
COc1ccc(C(NC(=O)C2CCCCC2)c2c(O)ccc3ccccc23)cc1 (stereo unspecified),52,.,-8%
N#Cc1ccccc1-c1ccc2ncnc(NC3CC3)c2c1,.,-1%,.
O=C1C=C(NCCO)C(=O)c2cnccc21,.,?,-9%
Cc1ccccc1/C=C/c1nc2ccccc2c(=O)n1CCc1ccccc1,9,.,1%
CCCNS(=O)(=O)c1ccc(OCC(=O)Nc2ccccc2F)cc1,-112*,.,4%
N#C/C(=C\c1ccc(O)c(O)c1)C(=O)NCCCCc1ccccc1,.,16µM*,?
